Experimental data as given in PubChem BioAssay AID651658 (Broad Institute, 2012).
The whole screen tested about 340,000 compounds, of which about 5,100 (1.5%) were called active.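 Rule for the calls: active = mean Tm shift, scaled 0 neutral to 100 positive control, at about 1.3% or above, every replicate too (limit read from the data); inconclusive = no clear call, values can overlap the other calls; inactive = the rest.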 Only a selection was taken, and actives are over-represented in it overall.

What follows are molecules tested against Fibroblast growth factor 22 (Homo sapiens) (UniProt Q9HCT0) (assay: binders of human FGF22 protein, primary screen, FGF22 synaptogenesis inhibitor project, biophysical, thermal shift, single point (AID 651658)). Settings: recombinant FGF22 thermal shift, SYPRO orange fluorescence; at 9.99 µM; hits give high values; percent of sucrose octasulfate shift, DMSO zero.
Fibroblast growth factor 22 (Homo sapiens), sequence (Q9HCT0 whole entry, looked up): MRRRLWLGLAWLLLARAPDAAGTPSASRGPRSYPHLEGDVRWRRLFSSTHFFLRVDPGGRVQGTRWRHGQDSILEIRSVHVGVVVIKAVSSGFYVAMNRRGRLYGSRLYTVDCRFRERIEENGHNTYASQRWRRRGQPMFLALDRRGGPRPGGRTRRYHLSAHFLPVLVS

SMILES | activity (Tm shift, normalised)
C/C(=N\OC(=O)c1ccccc1)c1c(C)nc2cc(C)ccn12 | 44.6% (active)
Cc1ccc(S(=O)(=O)Nc2ccc3c(c2)C(=O)N([C@H](C)CO)C[C@H](C)[C@@H](CN(C)C(=O)NC(C)C)OCCCC[C@@H](C)O3)cc1 | 0.879% (inactive)
Cc1ccccc1NC(=O)Cc1nc(COC(=O)CNC(=O)c2ccc(Cl)cc2Cl)cs1 | 0.003% (inactive)
O=C(N[C@@H]1CC[C@@H](CC(=O)N2CCc3ccccc3C2)O[C@@H]1CO)C1CCOCC1 | -0.035% (inactive)
C[C@@H]1CN([C@H](C)CO)S(=O)(=O)c2ccc(-c3ccncc3)cc2O[C@H]1CN(C)S(=O)(=O)c1ccccc1F | -0.04% (inactive)
COCC(=O)Nc1ccc2c(c1)OC[C@H](C)N(C(=O)COC)C[C@@H](C)[C@H](OC)CN(C)C2=O | 0.165% (inactive)
Cc1ccc2[nH]cc(CCNC(=O)C3CCCCC3)c2c1 | -0.161% (inactive)
Cn1c(=O)n(C)c2cc(NS(=O)(=O)c3ccc(F)cc3)ccc21 | 43.1% (active)
O=C(NCC1CCCO1)/C(=C/c1ccc(Cl)cc1)NC(=O)c1ccccc1 (centres undefined) | -0.33% (inactive)
CCN(CC(=O)NC(=O)NCc1ccccc1)Cc1nc2ccccc2c(=O)[nH]1 | 43% (active)
CO[C@H]1CN(C)C(=O)c2ccc(NC(=O)c3ccno3)cc2OC[C@@H](C)N(S(C)(=O)=O)C[C@H]1C | 0.142% (inactive)
CCOc1ccc(S(=O)(=O)NCCC(=O)N2CCCCCCC2)cc1 | 0.162% (inactive)
Cc1ccc(NC(=O)CSc2nnc(CNC(=O)c3ccccc3F)o2)cc1Cl | 0.074% (inactive)
O=C(Nc1ccc(C(F)(F)F)cc1)N[C@@H]1CC[C@@H](CCNC(=O)c2ccccc2F)O[C@H]1CO | 0.08% (inactive)
Cc1ccc(S(=O)(=O)N(C)C[C@@H]2OCCCC[C@@H](C)Oc3ccc(NS(=O)(=O)c4ccc(F)cc4)cc3C(=O)N([C@H](C)CO)C[C@H]2C)cc1 | -0.311% (inactive)
c1ccc2cc3[nH]c(CN4CCCCC4)nc3cc2c1 | -0.01% (inactive)
CC(=O)NC[C@@H]1[C@@H](c2ccccc2)[C@@H](CO)N1C(=O)Cc1cccnc1 | 1.29% (active)
CC(=O)NCCc1ccc(S(=O)(=O)Nc2ccc(C)c(S(=O)(=O)N3CCOCC3)c2)cc1 | -0.312% (inactive)
Cn1c2ccccc2c(=O)c2c(O)cccc21 | 43.7% (active)
CS(=O)(=O)c1ccc2nc(NC(=O)c3ccc(Cl)nc3)sc2c1 | 1.36% (active)
COCC(=O)N1[C@@H](CO)[C@H](c2ccccc2)C12CN(C(=O)NC1CCCCC1)C2 | 0.045% (inactive)
CC(C)=CCc1c(O)c(CC=C(C)C)c2occ(-c3ccc(O)cc3)c(=O)c2c1O | 0.178% (inactive)
CC(=O)Cc1nsc(NC(=O)c2ccc(Cl)cc2Cl)n1 | 44.2% (active)
C[C@@H]1CN([C@H](C)CO)C(=O)c2cc(NS(=O)(=O)c3cccs3)ccc2O[C@@H](C)CCCCO[C@@H]1CN(C)C(=O)c1ccncc1 | -0.018% (inactive)
CCc1cc2cc(OC)ccc2nc1SCC(=O)Nc1cc(OC)c(OC)cc1C(=O)O | 43.1% (active)
Cn1cc(CCC(=O)NC2CC2)c2ccccc21 | -0.251% (inactive)
C[C@H]1CN([C@@H](C)CO)C(=O)Cc2cc(N(C)C)ccc2O[C@@H]1CN(C)S(=O)(=O)c1ccc(F)cc1 | -0.149% (inactive)

SMILES | activity (Tm shift, normalised)
Cc1ccccc1S(=O)(=O)N1C[C@@H]2N[C@H](C1)C2c1ccc(-c2cccc(C(=O)N(C)C)c2)cc1 (some centres undefined) | 0.138% (inactive)
COCCNC(=O)C[C@H]1C=C[C@@H](NS(=O)(=O)c2ccc(C)cc2)[C@@H](CO)O1 | -0.463% (inactive)
O=C(Cc1cccnc1)N[C@H]1CC[C@H](CCn2cc(-c3ccccc3F)nn2)O[C@H]1CO | 8.31% (active)
O=C(c1ccc2c(c1)N(Cc1ccc(F)cc1)C(=O)c1ccccc1S2(=O)=O)N1CCN(c2ccccn2)CC1 | 44.2% (active)
O=C(/C=C/c1ccc2c(c1)OCCO2)c1ccc(O)cc1 | 2.05% (active)
C[C@H](CO)N1C[C@H](C)[C@@H](CN(C)C(=O)C2CCCCC2)Oc2cc(C3=CCCC3)ccc2S1(=O)=O | 0.195% (inactive)
Cc1noc(C)c1NC(=O)N(C)C[C@H]1OCCCC[C@H](C)Oc2ccc(NC(=O)Nc3ccc4c(c3)OCO4)cc2C(=O)N([C@H](C)CO)C[C@@H]1C | -0.482% (inactive)
CN(C)C(=O)c1cccc(-c2ccccc2[C@@H]2[C@@H](CO)N(C(=O)C3CCCCC3)[C@H]2C#N)c1 | 0.22% (inactive)
COC(=O)c1ccc(NC(=S)Nc2cccc(C)n2)cc1 | 42.2% (inactive)
COCc1[nH]nc2c1C(c1ccccc1)N(c1ccccc1)C2=O (centres undefined) | -0.061% (inactive)
COc1ccc([Si](C)(C)[C@@H]2[C@@H](CCO)O[C@]3(C(=O)N(Cc4ccccc4)c4ccc(N5CCC5=O)cc43)[C@H]2C)cc1 | 1.09% (inactive)
C[C@H](CO)N1C[C@H](C)[C@@H](CN(C)CC2CC2)Oc2ccc(NC(=O)CCCN(C)C)cc2CC1=O | -0.128% (inactive)
O=C(N/C(=C\c1ccc(F)cc1)C(=O)N1CCCCCC1)c1ccccc1 | -0.445% (inactive)
CC(=O)N1c2ccc(S(=O)(=O)N3CCCC(C(=O)NCc4ccc(Cl)cc4)C3)cc2CC1C (centres undefined) | 0.095% (inactive)
C[C@H]1CN([C@@H](C)CO)C(=O)CCCn2nncc2CO[C@H]1CN(C)S(=O)(=O)c1ccccc1C#N | -0.016% (inactive)
CCCN1C2CCCC1CC(NC(=O)c1cccc(OC)c1)C2 (centres undefined) | -0.224% (inactive)
O=C(C[C@@H]1CC[C@@H](NC(=O)Nc2ccc(F)cc2)[C@@H](CO)O1)NCCN1CCCC1 | -0.38% (inactive)
CCCNC(=O)Nc1ccc2c(c1)C(=O)N(C)C[C@H](OC)[C@@H](C)CN(C)[C@@H](C)CO2 | -0.468% (inactive)
Brc1cc(/C=N/n2cnnc2)oc1Br | -0.235% (inactive)
Cc1cc(C)c(-c2c(O)c3ccccc3n(C)c2=O)c(C)c1 | -0.131% (inactive)
COC(=O)c1cc(C(=O)N(Cc2ccccc2)c2ccccn2)cc([N+](=O)[O-])c1 | 0.167% (inactive)
Cc1ccc(NS(=O)(=O)c2ccc(C(C)C)cc2)cc1S(=O)(=O)N1CCOCC1 | -0.175% (inactive)
O=C(Nc1ccccc1F)N1C[C@H]2[C@@H](c3ccccc31)[C@@H](CO)N2C(=O)Cc1cccnc1 | 0.459% (inactive)
COCC(=O)Nc1ccc2c(c1)OC[C@H](C)N(C)C[C@@H](C)[C@@H](OC)CN(C)C2=O | 38% (active)
COc1ccc(NC(=O)Nc2ccc3c(c2)[C@@H]2C[C@@H](CC(=O)NCc4ccncc4)O[C@@H](CO)[C@@H]2O3)cc1 | -0.189% (inactive)
C/C=C/c1cccc(-c2nc(C(=O)NCCN3CCCCC3)cc3c2[C@@H](CCO)N([S@](=O)C(C)(C)C)C3)c1 | 0.178% (inactive)
CC(C)NC(=O)N1C[C@@H]2[C@H](c3ccccc31)[C@H](CO)N2C(=O)c1ccccn1 | 16.8% (active)

SMILES | activity (Tm shift, normalised)
CC(C)N1C(=O)[C@@]2(Cc3ccccc31)c1ccccc1C(=O)N(C1CCCCC1)[C@H]2c1ccc(CO)cc1 | -0.066% (inactive)
Cn1c(CCN2CCN(c3ccccn3)CC2)nc2cc(NS(=O)(=O)c3ccc(F)cc3)ccc21 | -0.195% (inactive)
C[C@@H]1CN([C@H](C)CO)C(=O)Cc2cc(NC(=O)Nc3cccc4ccccc34)ccc2O[C@H]1CN(C)C(=O)Nc1ccc2c(c1)OCO2 | -0.447% (inactive)
O=C(NCCc1c[nH]c2ccccc12)C(=O)NCC1CCCO1 (centres undefined) | 1.53% (active)
O=C(c1cccnc1)N1CC(=O)N2[C@H](C1)[C@H](c1ccc(-c3ccccc3F)cc1)[C@@H]2CO | 0.042% (inactive)
C[C@@H]1CN([C@H](C)CO)C(=O)c2cc(-c3cccc(C(=O)N(C)C)c3)cnc2O[C@H]1CN(C)S(=O)(=O)c1ccc(F)cc1 | -0.014% (inactive)
Cn1cccc1/C=C1\SC(=O)N(CC(=O)Nc2ccc(F)cc2)C1=O | 43% (active)
Cc1cc(Cl)ccc1OCCCC(=O)Nc1cccc(-n2cnnn2)c1 | 0.032% (inactive)
CC(C)CC#Cc1cnc2c(c1)C(=O)N([C@H](C)CO)C[C@H](C)[C@@H](CN(C)Cc1ccccc1)O2 | 0.063% (inactive)
Cc1ccc(OCCCC(=O)Nc2ccc(S(=O)(=O)Nc3cc(C)nc(C)n3)cc2)cc1 | -0.115% (inactive)
O=C(COc1coc(CN2CCN(c3ccccc3F)CC2)cc1=O)N1CCc2ccccc21 | -0.217% (inactive)
COc1ccc(CN(C)C[C@@H]2OCCCC[C@@H](C)Oc3ccc(NS(=O)(=O)c4ccc(F)cc4)cc3C(=O)N([C@@H](C)CO)C[C@H]2C)cc1 | -0.218% (inactive)
O=S(=O)(c1ccccc1)N(Cc1cccc(F)c1)c1ccccc1 | -0.239% (inactive)
COc1cccc(S(=O)(=O)N[C@@H]2C=C[C@H](CC(=O)NC3CCC3)O[C@H]2CO)c1 | 0.557% (inactive)
O=C(C[C@@H]1CC[C@@H](NC(=O)c2ccc3c(c2)OCO3)[C@H](CO)O1)NCc1ccc(Cl)cc1 | -0.267% (inactive)
CCOC(=O)c1c(NC(=S)NC(=O)/C=C/c2cccs2)sc(C)c1C | 0.207% (inactive)
Cc1cc2ccccn2c1C(=O)c1cccc(F)c1 | -0.141% (inactive)
CC(C)Oc1ccccc1C(=O)NC(CO)C(=O)O (centres undefined) | 42.8% (inactive)
C[C@@H]1CN([C@@H](C)CO)C(=O)c2cc(NC(=O)Nc3ccc4c(c3)OCO4)ccc2O[C@@H](C)CCCCO[C@@H]1CN(C)S(=O)(=O)c1cccs1 | 0.586% (inactive)
CC(C)=CCc1ccc(O)c(=O)cc1C(C)C | 43.3% (active)
Cc1nonc1C1CCCN1Cc1nc(-c2ccc(F)cc2F)oc1C (centres undefined) | 43.2% (active)
CCS(=O)(=O)N1Cc2cc(C(=O)N(C)C)nc(-c3cccc(-c4ccc(C#N)cc4)c3)c2[C@H]1CCO | -0.41% (inactive)
Cc1cccc(OCC(O)CN2CCN(CCN3C(=O)c4cccc5cccc(c45)C3=O)CC2)c1C (centres undefined) | 0.358% (inactive)
C[C@@H]1CN([C@@H](C)CO)C(=O)Cc2cc(NS(C)(=O)=O)ccc2O[C@H]1CN(C)S(=O)(=O)c1ccc(F)cc1 | 0.13% (inactive)
COc1ccccc1-c1ccc2c(c1)O[C@@H](CN(C)C(=O)Nc1ccccc1)[C@H](C)CN([C@@H](C)CO)S2(=O)=O | 0.048% (inactive)
